Source: PubChem BioAssay AID623911 (Vanderbilt High Throughput Screening Facility, 2012)
Among all 2,100 compounds or so, about 770 (37%) were called active. The list shows a part of the results. Values without a mark were called inactive.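 The calls were made as follows: active = by-eye trace score of 1 for enhancers or -1 for inhibitors, so actives lie on both sides (some results past the limit were not filed as active); inactive = score 0, or 3 fluorescent, or 4 baseline rise.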

These molecules were tested against G protein-activated inward rectifier potassium channel 2 (Homo sapiens) + G protein-activated inward rectifier potassium channel 1 (Homo sapiens) (UniProt P48051+P48549) (assay: GIRK1/2 thallium flux modulators, retest, confirmation, cell-based, HEK293 rmGlu8/hGIRK1/2, FluoZin-2 (AID 623911)). Conditions: HEK293 rmGlu8/hGIRK1/2, thallium flux FluoZin-2; actives lie on both sides.
G protein-activated inward rectifier potassium channel 2 (Homo sapiens) + G protein-activated inward rectifier potassium channel 1 (Homo sapiens), sequence (P48051 whole entry, looked up): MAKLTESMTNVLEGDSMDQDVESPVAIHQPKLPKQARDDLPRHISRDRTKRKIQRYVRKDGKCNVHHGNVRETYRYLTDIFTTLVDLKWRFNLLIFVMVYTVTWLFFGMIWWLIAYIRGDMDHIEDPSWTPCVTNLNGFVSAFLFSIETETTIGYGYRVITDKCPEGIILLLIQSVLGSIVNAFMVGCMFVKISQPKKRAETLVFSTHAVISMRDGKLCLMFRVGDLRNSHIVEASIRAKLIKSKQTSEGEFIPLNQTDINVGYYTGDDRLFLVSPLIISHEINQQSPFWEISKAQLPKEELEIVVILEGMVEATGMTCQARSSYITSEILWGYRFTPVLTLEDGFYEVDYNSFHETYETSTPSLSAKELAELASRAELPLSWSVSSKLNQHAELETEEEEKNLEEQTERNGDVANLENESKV
G protein-activated inward rectifier potassium channel 2 (Homo sapiens) + G protein-activated inward rectifier potassium channel 1 (Homo sapiens), sequence (P48549 whole entry, looked up): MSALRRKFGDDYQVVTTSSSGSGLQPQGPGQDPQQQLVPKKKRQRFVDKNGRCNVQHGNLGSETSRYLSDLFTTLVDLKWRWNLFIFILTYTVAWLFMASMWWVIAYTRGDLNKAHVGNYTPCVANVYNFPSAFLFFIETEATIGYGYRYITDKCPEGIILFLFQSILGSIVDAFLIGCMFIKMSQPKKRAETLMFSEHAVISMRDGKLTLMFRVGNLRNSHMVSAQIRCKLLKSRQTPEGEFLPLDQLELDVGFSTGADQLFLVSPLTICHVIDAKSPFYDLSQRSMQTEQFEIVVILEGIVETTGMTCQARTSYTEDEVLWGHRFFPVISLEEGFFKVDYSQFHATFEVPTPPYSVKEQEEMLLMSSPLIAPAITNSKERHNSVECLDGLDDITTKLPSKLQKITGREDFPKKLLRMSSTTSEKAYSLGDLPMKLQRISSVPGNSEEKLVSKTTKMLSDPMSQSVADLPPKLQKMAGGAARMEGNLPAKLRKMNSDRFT

SMILES	manual score
CCOC(=O)C1=C(NC(=S)NC(=O)c2ccccc2)c2ccccc2CC12CCCC2	0
CC(C)Oc1cc(-n2c(=S)[nH]c3ccccc3c2=O)c(Cl)cc1Cl	1 (active)
CC(=NCC1CCCO1)c1c(O)n(-c2ccc(C)cc2)c(=O)[nH]c1=O (stereo not given)	0
O=C(Nc1ccc(Cl)cc1)Nc1nccs1	1 (active)
Cc1nn(C)cc1/C=C1/CC2C3CC=C4CC(O)CCC4(C)C3CCC2(C)C1=O (stereo not given)	-1 (active)
COc1ccc(CC2C(=O)NC(=O)NC2=O)c(OC)c1	0
S=C1CN=C(c2ccccc2Cl)c2cc(Cl)ccc2N1	1 (active)
CCN(CC)CCNCC(=O)Nc1ccc(Cl)cc1C(=O)c1ccccc1	-1 (active)
CCN(c1ccc(C(O)(C(=O)OC)C(F)(F)F)cc1)S(=O)(=O)c1ccc(C)cc1 (stereo not given)	-1 (active)
CN1/C(=C\C=C\C2=[N+](C)c3ccc4ccccc4c3C2(C)C)C(C)(C)c2ccccc21	3
c1ccc2c(CNC3CCCCC3)c[nH]c2c1	-1 (active)
C=CCOC(=O)COc1cc(C)cc2oc(=O)c3c(c12)CCC3	0
CCOC(=O)C(O)(c1ccc(N(CC)S(=O)(=O)c2ccc(C)cc2)cc1)C(F)(F)F (stereo not given)	-1 (active)
Cc1ccc2nc(N3CCC(C(=O)N4CCC5(CC4)OCCO5)CC3)sc2c1	0
Cc1ccc(OCC(=O)NCCN2CCN(C(=O)COc3ccc(C)cc3)CC2)cc1	0
CC/C(=C\C=C\[C@@H]1C=C[C@@H]2CCC[C@H]2[C@@H]1C(=O)c1ccc[nH]1)[C@@H]1O[C@@H]([C@@H](C)C(=O)O)CC[C@@H]1C	0
O=C(c1ccccc1)c1cn(CC(=O)N2CCOCC2)c2ccccc12	0
Fc1ccc(NC2=NCCS2)cc1Cl	0

SMILES	manual score
O=c1cc(C(F)(F)F)c2cc3c4c(c2o1)CCCN4CCC3	3
C/C(=N\Nc1ccccc1)c1c(O)n(C)c(=O)n(C)c1=O	0
CNC(=O)OCCc1nccn1C	0
CC(C)CCn1c(=O)c(C(=O)Nc2ccccc2S(N)(=O)=O)c(O)c2ccccc21	0
Cc1ccccc1C1=NCC(=S)Nc2ccc(Cl)cc21	0
O=C(c1cc2ccccn2n1)N1CCC2(CC1)OCCO2	0
O=c1[nH]c(=S)n(CCC2=CCCCC2)c(O)c1C=NCCCn1ccnc1	3
O=C(Cc1ccccc1)N1CCN(C/C=C/c2ccccc2)CC1	0
Nc1c(C(=O)OC2CCCCC2)c2nc3ccccc3nc2n1CC1CCCO1 (stereo not given)	0
CCCCn1c(C)c(C(=O)OCC)c2c(CN3CCOCC3)c(O)ccc21	-1 (active)
CC(C)N1C(=O)/C(=C/C=C/c2ccco2)C(=O)N(Cc2ccco2)C1=O	0
COc1cc(-n2c(=S)[nH]c3ccccc3c2=O)c(Cl)cc1Cl	1 (active)
N=c1sc2c(n1Cc1ccccc1)CCCC2	-1 (active)
S=C1CN=C(c2ccccc2)c2cc(Cl)ccc2N1	0
CCN1/C(=C\C=C\C2=[N+](CC)c3ccccc3C2(C)C)C(C)(C)c2ccccc21	3
Cn1cccc1CNCCc1ccccc1	0
Cc1ccc(-c2nc(N(C)C3CCN(C)CC3)c3ccccc3n2)cc1	0
